# Test results as given in PMC7862700, “An all-to-all approach to the identification of sequence-specific readers for epigenetic DNA modifications on cytosine”.
# How the values were obtained:
# Assay in all cases: DAPPL (digital affinity profiling via proximity ligation, sequencing); 10 mM Tris-HCl pH 7.5, 50 mM NaCl, 1 mM DTT, 4% glycerol, room temperature, 30 min; GST-TFs on glutathione beads, 16-mer random dsDNA library, 0.1% formaldehyde crosslink after washing; high values mean tight binding
# [1] = target: T1, FEV (Homo sapiens, UniProt Q99581 1-238); details: protein: recombinant; tags: N-terminal GST; dsDNA, one strand shown
# T1 sequence: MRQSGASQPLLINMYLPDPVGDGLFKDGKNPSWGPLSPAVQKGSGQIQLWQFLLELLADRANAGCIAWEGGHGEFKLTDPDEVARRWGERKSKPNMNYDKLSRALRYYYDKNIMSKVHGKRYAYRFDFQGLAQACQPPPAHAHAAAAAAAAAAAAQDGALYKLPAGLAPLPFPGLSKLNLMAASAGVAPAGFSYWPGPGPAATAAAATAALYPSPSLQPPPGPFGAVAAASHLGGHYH
# Summary of the method: (§1)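 The binding signal reported is, for every hexamer, its read frequency for a factor over its read frequency for the tag-only sample. Reads came from pools of yeast-expressed, GST-fused human transcription factors on glutathione beads, barcoded with DNA and mixed with that sample, which were incubated with 200 nmole of a random double-stranded 16-mer DNA library in Tris/NaCl/DTT/glycerol buffer at room temperature for 30 min. After washing, the pools were crosslinked with 0.1% formaldehyde, proximity-ligated with BsaI/T4 ligase for 1 h at 37 °C, PCR-amplified and sequenced on an Illumina NextSeq500.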
# [2] = target: ETV5 (Homo sapiens, UniProt P41161 1-510); details: protein: recombinant; tags: N-terminal GST; dsDNA, one strand shown
# Sequence of ETV5 (P41161 whole entry): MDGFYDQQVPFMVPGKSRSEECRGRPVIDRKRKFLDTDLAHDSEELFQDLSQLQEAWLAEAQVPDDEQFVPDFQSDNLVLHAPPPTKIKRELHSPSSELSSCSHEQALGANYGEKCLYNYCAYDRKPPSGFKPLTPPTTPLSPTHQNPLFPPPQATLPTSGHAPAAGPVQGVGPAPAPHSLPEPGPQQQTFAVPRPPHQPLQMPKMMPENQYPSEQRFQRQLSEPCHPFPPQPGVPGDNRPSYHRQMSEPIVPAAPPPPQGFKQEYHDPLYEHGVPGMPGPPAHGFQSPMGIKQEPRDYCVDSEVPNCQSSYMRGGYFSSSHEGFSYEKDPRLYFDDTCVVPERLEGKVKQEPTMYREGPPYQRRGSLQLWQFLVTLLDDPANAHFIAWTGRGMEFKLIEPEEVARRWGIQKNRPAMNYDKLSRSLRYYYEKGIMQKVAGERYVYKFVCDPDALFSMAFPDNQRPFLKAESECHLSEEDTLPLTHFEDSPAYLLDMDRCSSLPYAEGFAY
# Summary of the method: as §1
# [3] = target: HSF1 (Homo sapiens, UniProt Q00613 1-529); details: protein: recombinant; tags: N-terminal GST; chain copies: 3; dsDNA, one strand shown
# Sequence of HSF1 (Q00613 whole entry): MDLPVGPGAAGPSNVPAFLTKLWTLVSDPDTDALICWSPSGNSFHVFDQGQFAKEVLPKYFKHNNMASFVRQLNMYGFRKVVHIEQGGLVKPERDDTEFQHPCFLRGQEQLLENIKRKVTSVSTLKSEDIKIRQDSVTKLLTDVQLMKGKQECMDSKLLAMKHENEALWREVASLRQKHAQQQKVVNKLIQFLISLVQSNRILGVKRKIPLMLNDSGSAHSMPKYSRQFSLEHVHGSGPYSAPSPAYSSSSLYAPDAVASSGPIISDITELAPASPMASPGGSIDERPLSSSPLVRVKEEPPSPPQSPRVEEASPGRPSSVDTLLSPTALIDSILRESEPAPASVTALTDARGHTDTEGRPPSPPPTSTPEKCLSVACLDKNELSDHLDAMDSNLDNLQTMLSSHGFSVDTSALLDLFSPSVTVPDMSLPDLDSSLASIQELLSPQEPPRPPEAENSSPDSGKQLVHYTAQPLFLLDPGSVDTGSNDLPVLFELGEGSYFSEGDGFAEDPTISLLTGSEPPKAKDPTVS
# Summary of the method: as §1
# [4] = target: T2, SPIC (Homo sapiens, UniProt Q8N5J4 1-248); details: protein: recombinant; tags: N-terminal GST; dsDNA, one strand shown
# T2 sequence: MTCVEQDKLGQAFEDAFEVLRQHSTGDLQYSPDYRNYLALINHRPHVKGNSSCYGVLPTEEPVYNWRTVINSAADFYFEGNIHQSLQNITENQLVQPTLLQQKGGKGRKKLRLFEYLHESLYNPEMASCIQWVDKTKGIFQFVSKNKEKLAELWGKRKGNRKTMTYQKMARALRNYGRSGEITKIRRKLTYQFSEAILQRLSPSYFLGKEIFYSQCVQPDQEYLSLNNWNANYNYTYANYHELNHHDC
# Summary of the method: as §1
# [5] = target: ELF4 (Homo sapiens, UniProt Q99607 1-663); details: protein: recombinant; tags: N-terminal GST; dsDNA, one strand shown
# Sequence of ELF4 (Q99607 whole entry): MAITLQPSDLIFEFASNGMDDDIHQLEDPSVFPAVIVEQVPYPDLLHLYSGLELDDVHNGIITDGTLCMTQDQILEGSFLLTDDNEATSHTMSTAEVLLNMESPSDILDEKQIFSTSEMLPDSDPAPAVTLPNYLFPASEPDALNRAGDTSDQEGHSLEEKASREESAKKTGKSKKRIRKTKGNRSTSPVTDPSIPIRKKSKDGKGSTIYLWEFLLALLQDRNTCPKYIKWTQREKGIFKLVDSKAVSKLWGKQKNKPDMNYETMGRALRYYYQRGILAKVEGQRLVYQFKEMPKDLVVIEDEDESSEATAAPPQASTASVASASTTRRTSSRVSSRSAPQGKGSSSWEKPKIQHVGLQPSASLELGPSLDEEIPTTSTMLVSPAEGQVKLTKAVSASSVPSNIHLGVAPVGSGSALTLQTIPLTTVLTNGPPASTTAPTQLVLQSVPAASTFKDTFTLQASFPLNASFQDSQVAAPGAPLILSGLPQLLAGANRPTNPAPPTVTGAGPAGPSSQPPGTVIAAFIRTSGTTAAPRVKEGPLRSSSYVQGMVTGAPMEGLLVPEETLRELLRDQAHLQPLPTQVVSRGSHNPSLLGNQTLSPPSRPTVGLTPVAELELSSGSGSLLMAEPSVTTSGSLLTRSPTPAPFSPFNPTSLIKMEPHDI
# Summary of the method: as §1
# [6] = target: T3, ELK4 (Homo sapiens, UniProt P28324-2 1-405); details: protein: recombinant; tags: N-terminal GST; dsDNA, one strand shown
# T3 sequence: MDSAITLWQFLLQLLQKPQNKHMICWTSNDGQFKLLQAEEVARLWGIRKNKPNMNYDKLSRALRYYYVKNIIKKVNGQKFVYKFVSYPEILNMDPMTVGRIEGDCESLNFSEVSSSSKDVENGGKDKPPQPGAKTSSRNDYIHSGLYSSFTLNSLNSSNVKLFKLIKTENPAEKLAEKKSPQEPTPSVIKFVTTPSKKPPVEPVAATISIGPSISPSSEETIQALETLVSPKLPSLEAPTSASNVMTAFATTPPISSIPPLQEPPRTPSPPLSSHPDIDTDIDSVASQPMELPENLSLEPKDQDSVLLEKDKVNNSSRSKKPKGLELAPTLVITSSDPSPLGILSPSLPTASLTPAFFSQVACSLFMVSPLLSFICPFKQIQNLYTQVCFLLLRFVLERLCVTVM
# Summary of the method: as §1
# [7] = target: T4, ETV2 (Homo sapiens, UniProt O00321 1-342); details: protein: recombinant; tags: N-terminal GST; dsDNA, one strand shown
# T4 sequence: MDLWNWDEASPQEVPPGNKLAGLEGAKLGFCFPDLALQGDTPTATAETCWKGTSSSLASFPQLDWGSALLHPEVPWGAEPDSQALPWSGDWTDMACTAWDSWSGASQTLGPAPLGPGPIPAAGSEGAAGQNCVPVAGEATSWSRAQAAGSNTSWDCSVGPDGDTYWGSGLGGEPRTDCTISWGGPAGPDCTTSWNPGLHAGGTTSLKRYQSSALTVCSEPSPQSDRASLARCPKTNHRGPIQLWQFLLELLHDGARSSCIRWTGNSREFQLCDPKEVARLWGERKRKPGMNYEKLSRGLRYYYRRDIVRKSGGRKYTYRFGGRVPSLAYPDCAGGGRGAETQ
# Summary of the method: as §1
# [8] = target: T5, ELF3 (Homo sapiens, UniProt P78545 1-371); details: protein: recombinant; tags: N-terminal GST; dsDNA, one strand shown
# T5 sequence: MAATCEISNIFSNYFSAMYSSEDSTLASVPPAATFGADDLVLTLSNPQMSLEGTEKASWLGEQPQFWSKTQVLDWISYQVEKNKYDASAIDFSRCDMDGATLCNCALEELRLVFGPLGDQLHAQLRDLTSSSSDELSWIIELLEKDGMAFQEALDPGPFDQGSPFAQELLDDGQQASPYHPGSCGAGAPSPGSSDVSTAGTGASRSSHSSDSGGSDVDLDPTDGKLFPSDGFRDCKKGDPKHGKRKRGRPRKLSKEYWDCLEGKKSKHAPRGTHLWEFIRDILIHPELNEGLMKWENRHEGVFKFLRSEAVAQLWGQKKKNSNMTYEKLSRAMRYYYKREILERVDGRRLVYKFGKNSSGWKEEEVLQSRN
# Summary of the method: as §1
# [9] = target: CRX (Homo sapiens, UniProt O43186 1-299); details: protein: recombinant; tags: N-terminal GST; dsDNA, one strand shown
# Sequence of CRX (O43186 whole entry): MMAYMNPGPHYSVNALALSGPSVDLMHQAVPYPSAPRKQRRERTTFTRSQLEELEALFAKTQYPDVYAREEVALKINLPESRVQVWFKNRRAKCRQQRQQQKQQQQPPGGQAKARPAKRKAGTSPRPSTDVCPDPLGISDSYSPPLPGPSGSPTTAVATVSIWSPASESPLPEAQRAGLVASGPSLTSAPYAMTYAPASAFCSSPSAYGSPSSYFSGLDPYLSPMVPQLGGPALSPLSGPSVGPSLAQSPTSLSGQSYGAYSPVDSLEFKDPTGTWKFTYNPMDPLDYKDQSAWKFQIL
# Summary of the method: as §1
# [10] = target: ETV1 (Homo sapiens, UniProt P50549 1-477); details: protein: recombinant; tags: N-terminal GST; dsDNA, one strand shown
# Sequence of ETV1 (P50549 whole entry): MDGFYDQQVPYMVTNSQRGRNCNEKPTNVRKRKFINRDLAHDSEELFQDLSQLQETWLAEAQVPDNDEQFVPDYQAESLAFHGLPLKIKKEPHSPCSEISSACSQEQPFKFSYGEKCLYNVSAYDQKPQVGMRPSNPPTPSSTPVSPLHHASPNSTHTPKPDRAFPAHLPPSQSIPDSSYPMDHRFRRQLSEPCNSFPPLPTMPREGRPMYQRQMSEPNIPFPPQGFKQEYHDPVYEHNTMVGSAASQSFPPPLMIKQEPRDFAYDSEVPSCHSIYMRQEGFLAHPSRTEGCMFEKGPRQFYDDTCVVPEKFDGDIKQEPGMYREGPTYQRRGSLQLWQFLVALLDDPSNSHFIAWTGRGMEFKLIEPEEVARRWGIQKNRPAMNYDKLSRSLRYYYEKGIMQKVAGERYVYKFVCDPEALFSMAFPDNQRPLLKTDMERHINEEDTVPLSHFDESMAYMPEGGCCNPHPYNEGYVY
# Summary of the method: as §1
# [11] = target: T6, ERF (Homo sapiens, UniProt P50548 1-548); details: protein: recombinant; tags: N-terminal GST; dsDNA, one strand shown
# T6 sequence: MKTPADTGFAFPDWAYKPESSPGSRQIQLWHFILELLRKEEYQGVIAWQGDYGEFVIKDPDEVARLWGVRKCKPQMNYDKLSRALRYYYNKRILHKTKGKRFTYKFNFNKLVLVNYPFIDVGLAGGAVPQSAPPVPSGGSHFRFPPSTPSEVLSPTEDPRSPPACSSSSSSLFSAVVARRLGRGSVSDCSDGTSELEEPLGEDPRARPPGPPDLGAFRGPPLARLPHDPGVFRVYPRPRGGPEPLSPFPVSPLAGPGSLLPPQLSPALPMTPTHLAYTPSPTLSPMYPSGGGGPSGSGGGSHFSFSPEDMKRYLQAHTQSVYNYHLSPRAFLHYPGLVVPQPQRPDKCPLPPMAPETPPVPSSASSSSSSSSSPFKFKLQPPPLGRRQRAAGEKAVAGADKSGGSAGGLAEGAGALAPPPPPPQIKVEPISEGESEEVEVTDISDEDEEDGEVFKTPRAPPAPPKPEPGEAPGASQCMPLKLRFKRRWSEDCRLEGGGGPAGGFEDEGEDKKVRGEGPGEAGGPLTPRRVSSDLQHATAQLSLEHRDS
# Summary of the method: as §1
# [12] = target: T7, ETV3L (Homo sapiens, UniProt Q6ZN32 1-361); details: protein: recombinant; tags: N-terminal GST; dsDNA, one strand shown
# T7 sequence: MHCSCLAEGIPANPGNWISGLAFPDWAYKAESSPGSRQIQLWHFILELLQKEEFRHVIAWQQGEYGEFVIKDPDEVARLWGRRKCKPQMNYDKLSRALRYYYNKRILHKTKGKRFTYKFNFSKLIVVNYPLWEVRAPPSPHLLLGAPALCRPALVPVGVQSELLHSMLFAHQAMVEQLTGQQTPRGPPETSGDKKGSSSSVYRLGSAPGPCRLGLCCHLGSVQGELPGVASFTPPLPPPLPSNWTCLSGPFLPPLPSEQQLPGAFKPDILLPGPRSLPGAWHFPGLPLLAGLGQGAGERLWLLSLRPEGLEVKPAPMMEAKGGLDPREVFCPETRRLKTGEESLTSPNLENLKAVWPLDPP
# Summary of the method: as §1
# [13] = target: T8, ETS2 (Homo sapiens, UniProt P15036 1-469); details: protein: recombinant; tags: N-terminal GST; dsDNA, one strand shown
# T8 sequence: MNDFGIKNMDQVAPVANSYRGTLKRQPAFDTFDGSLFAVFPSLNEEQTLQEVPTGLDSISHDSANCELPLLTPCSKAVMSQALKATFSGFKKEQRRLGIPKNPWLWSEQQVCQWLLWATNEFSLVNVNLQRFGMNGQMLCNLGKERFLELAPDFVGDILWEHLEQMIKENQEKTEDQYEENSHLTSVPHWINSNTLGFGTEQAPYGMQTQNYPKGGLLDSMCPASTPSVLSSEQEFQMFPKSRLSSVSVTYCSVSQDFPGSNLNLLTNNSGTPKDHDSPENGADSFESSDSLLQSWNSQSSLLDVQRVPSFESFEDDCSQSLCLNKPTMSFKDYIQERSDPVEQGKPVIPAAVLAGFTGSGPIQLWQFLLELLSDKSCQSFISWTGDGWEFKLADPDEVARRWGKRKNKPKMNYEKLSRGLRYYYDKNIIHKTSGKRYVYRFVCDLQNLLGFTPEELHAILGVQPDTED
# Summary of the method: as §1
# [14] = target: T9, SPDEF (Homo sapiens, UniProt O95238 1-335); details: protein: recombinant; tags: N-terminal GST; dsDNA, one strand shown
# T9 sequence: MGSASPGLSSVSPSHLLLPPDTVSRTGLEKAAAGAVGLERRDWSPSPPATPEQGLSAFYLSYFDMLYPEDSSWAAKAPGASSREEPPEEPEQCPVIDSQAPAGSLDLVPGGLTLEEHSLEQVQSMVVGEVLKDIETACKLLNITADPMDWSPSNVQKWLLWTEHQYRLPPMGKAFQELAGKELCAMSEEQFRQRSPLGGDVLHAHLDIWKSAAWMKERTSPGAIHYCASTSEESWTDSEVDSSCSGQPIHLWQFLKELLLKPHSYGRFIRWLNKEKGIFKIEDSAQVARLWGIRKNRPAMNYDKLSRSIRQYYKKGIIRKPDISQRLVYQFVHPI
# Summary of the method: as §1
# [15] = target: T10, ETV7 (Homo sapiens, UniProt Q9Y603 1-341); details: protein: recombinant; tags: N-terminal GST; dsDNA, one strand shown
# T10 sequence: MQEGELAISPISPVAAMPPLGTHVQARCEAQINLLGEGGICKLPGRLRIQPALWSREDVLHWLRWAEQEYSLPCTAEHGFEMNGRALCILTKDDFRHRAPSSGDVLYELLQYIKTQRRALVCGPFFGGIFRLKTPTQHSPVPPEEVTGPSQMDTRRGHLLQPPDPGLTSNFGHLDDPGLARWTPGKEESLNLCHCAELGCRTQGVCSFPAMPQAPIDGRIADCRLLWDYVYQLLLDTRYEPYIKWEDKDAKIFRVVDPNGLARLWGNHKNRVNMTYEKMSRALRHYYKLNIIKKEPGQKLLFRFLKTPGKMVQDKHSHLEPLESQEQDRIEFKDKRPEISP
# Summary of the method: as §1
# [16] = target: T11, ELF5 (Homo sapiens, UniProt Q9UKW6-2 1-255); details: protein: recombinant; tags: N-terminal GST; dsDNA, one strand shown
# T11 sequence: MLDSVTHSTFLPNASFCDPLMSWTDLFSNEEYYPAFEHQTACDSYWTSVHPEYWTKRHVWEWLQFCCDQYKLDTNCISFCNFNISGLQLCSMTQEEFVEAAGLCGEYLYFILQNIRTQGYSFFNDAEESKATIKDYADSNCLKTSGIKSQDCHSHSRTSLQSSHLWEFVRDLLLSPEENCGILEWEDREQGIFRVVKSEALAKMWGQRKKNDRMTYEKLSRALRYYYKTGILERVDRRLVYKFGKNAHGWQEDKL
# Summary of the method: as §1
# [17] = target: T12, ETV3 (Homo sapiens, UniProt P41162-2 1-143); details: protein: recombinant; tags: N-terminal GST; dsDNA, one strand shown
# T12 sequence: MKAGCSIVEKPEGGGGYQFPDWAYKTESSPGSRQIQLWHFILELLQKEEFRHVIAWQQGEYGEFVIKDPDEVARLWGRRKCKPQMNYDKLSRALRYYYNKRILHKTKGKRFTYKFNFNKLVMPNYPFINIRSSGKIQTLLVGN
# Summary of the method: as §1
# [18] = target: ETV6 (Homo sapiens, UniProt P41212 1-452); details: protein: recombinant; tags: N-terminal GST; dsDNA, one strand shown
# Sequence of ETV6 (P41212 whole entry): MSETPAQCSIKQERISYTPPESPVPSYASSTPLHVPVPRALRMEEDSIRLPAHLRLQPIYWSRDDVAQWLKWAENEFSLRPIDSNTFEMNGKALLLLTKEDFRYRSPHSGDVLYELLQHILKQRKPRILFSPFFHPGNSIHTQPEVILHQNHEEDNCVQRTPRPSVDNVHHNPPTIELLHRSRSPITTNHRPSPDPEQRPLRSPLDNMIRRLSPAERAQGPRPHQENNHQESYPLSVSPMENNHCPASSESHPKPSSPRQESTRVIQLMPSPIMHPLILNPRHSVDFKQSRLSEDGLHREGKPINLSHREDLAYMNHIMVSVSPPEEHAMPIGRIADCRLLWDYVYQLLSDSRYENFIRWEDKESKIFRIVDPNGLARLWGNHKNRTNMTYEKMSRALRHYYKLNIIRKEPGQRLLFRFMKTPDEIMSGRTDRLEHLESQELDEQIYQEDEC
# Summary of the method: as §1
sequence,measurement,setting,value
GGCTCC,binding signal,[1],"1.35 fold enrichment (6-mer frequency, TF over GST control)"
same,binding signal,[2],"1.37 fold enrichment (6-mer frequency, TF over GST control)"
same,binding signal,[3],"1.13 fold enrichment (6-mer frequency, TF over GST control)"
same,binding signal,[4],"1.16 fold enrichment (6-mer frequency, TF over GST control)"
same,binding signal,[5],"1.24 fold enrichment (6-mer frequency, TF over GST control)"
same,binding signal,[6],"1.29 fold enrichment (6-mer frequency, TF over GST control)"
same,binding signal,[7],"1.43 fold enrichment (6-mer frequency, TF over GST control)"
same,binding signal,[8],"1.32 fold enrichment (6-mer frequency, TF over GST control)"
same,binding signal,[9],"1.1 fold enrichment (6-mer frequency, TF over GST control)"
same,binding signal,[10],"1.24 fold enrichment (6-mer frequency, TF over GST control)"
same,binding signal,[11],"1.28 fold enrichment (6-mer frequency, TF over GST control)"
same,binding signal,[12],"1.27 fold enrichment (6-mer frequency, TF over GST control)"
same,binding signal,[13],"1.21 fold enrichment (6-mer frequency, TF over GST control)"
same,binding signal,[14],"1.48 fold enrichment (6-mer frequency, TF over GST control)"
same,binding signal,[15],"1.25 fold enrichment (6-mer frequency, TF over GST control)"
same,binding signal,[16],"1.33 fold enrichment (6-mer frequency, TF over GST control)"
same,binding signal,[17],"1.3 fold enrichment (6-mer frequency, TF over GST control)"
same,binding signal,[18],"1.25 fold enrichment (6-mer frequency, TF over GST control)"
